These results are taken from PubChem BioAssay (Tox21).

Assay [1] addresses Luciferin 4-monooxygenase (Photinus pyralis) (UniProt P08659). The assay can be described thus: qHTS assay to identify small molecule inhibitors of firefly luciferase (AID 1224835). Also: nearly all actives have a fitted effect of over 25% in size. In a few lines: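 Inhibition of purified Photinus luciferase is measured by luminescence. Substrate levels (D-luciferin, ATP) sit at their KM values. Each compound is tested in a concentration series.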
On the technique in general: Quantitative high-throughput screening tests each substance at several concentrations.

Assay [2] in a line: qHTS assay to identify small molecule agonists of the hypoxia (HIF-1) signaling pathway - cell viability counter screen (AID 1224844; calls by dose curve; also: nearly all actives have a fitted effect of over 50% in size; also: potency is read from the fitted curve at half-maximal effect). In a few lines:
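Viability counter screen: HRE-bla ME-180 cells plated 5 hrs before compound addition, treated 17 hrs at 37C and 5% CO2, then CellTiter-Glo added after the FRET reporter read; luminescence after 30 min.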

Assay [3] in a line: qHTS RealTime-Glo MT Cell Viability Assay in HEK293 cells - 32 hour (AID 1224868). Also: nearly all actives have a fitted effect of over 50% in size. Also: potency is read from the fitted curve at half-maximal effect. The method, boiled down:
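Tox21 10K qHTS, HEK293, 600 cells/well, RealTime-Glo reagent co-dispensed with cells; 5 h preincubation, compound by pintool, 37 C, luminescence at 0–40 h.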

Assay [4] can be described thus: qHTS RealTime-Glo MT Cell Viability Assay in HepG2 cells - 40 hour (AID 1224870). Also: nearly all actives have a fitted effect of over 50% in size. Also: potency is read from the fitted curve at half-maximal effect. The method, boiled down: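 Real-time viability: cells seeded at 600 per well together with NanoLuc and cell-permeant prosubstrate, compounds added after 5 h incubation. Luminescence tracked at 0, 8, 16, 24, 32 and 40 h of exposure.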
Assay [5] can be described thus: qHTS assay to identify small molecule agonists of the constitutive androstane receptor (CAR) signaling pathway - cell viability counter screen (AID 1224836). Also: nearly all actives have a fitted effect of over 45% in size. The method, boiled down: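 Fluorescence from CellTiter-Fluor indicates live cells after 23 h exposure. The human hepatoma line expresses hCAR and a CYP2B6-2.2kb reporter. Incubation medium contains 0.75 uM PK11195 (final).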

Assay [6] is described as follows: qHTS assay to identify small molecule antagonists of the constitutive androstane receptor (CAR) signaling pathway - cell viability counter screen (AID 1224837). Also: nearly all actives have a fitted effect of over 45% in size. Also: potency is read from the fitted curve at half-maximal effect. In a few lines:
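Cells are seeded, rested 4 hr at 37 C/5% CO2, dosed with compound (15-point series) and 50 nM CITCO, incubated a further 23 hr, and then CellTiter-Fluor reagent is added before fluorescence is read. The line is HepG2 with stable hCAR and CYP2B6-2.2kb.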

For assay [7], the target named is Nuclear receptor subfamily 1 group I member 3 (Homo sapiens) (UniProt Q14994). The assay can be described thus: qHTS assay to identify small molecule antagonists of the constitutive androstane receptor (CAR) signaling pathway (AID 1224838).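 Also: HepG2 cells stably expressing hCAR with CYP2B6 luciferase reporter stimulated by CITCO; nearly all actives have a fitted effect of over 40% in size.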 The method, boiled down: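 Luminescence from a CYP2B6-2.2kb promoter reporter in hCAR-expressing HepG2 cells reflects CAR signaling. Cells received compounds at 15 concentrations and 50 nM CITCO (final), then incubated 24 h at 37 C/5% CO2.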
Nuclear receptor subfamily 1 group I member 3 (Homo sapiens), sequence (Q14994 whole entry, looked up): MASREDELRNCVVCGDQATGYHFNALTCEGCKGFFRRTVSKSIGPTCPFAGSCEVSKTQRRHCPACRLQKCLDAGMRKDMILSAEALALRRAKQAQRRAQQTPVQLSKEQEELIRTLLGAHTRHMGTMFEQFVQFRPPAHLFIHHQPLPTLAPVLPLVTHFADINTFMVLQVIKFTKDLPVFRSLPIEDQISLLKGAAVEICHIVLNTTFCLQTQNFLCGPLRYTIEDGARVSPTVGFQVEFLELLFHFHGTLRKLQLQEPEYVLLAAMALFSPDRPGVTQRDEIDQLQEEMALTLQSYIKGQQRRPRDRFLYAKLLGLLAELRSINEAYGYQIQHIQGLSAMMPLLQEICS

The target is the same in assay [8]. Description: qHTS assay to identify small molecule agonists of the constitutive androstane receptor (CAR) signaling pathway (AID 1224839). Also: nearly all actives have a fitted effect of over 15% in size. Also: potency is read from the fitted curve at half-maximal effect.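 As to activation: HepG2 cells stably carrying human CAR and a CYP2B6 luciferase reporter.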 In a few lines: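 Stable hCAR/CYP2B6-2.2kb HepG2 line in DMEM with 10% FBS; compounds (15 concentrations) and 0.75 uM PK11195 final, 24 h at 37 C/5% CO2, then ONE-Glo luminescence after 30 min.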
Assay [9] can be described thus: qHTS assay to identify small molecule antagonists of the estrogen related receptor signaling pathway with the pleiotropic PPARgamma coactivator (PGC) from Tox21 10K library (AID 1224841; call rule not given here; also: actives are mostly falling curves and most rising ones were filed inactive; nearly all actives have a fitted effect of over 50% in size; also: potency is read from the fitted curve at half-maximal effect). The method, boiled down:
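Cells stably carrying the PGC/ERR reporter, seeded at 2,000 per well, received pin-transferred compounds 6 h post-plating. Exposure lasted 18 h at 37 C. Signal: One-Glo luminescence.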

Assay [10] can be described thus: qHTS assay to identify small molecule agonists of the estrogen related receptor signaling pathway with the pleiotropic PPARgamma coactivator (PGC) from Tox21 10K library (AID 1224842). Also: nearly all actives have a fitted effect of over 15% in size. The method, boiled down:
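Luminescence from One-Glo (30 min, room temperature) measured after PGC/ERR cells had 18 h at 37 C with pinned compound (23 nL in DMSO). Cells had been seeded at 2,000 per well and pre-incubated 6 h.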

The nature of assay [11]: qHTS assay to identify small molecule agonists of the estrogen related receptor (ERR) signaling pathway from Tox21 library (AID 1224849; calls by dose curve; also: nearly all actives have a fitted effect of over 15% in size). The conditions noted are these: ERR reporter cell line, ONE-Glo luciferase, 18 h; at 92.4 µM (top of the series) unless noted. In a few lines:
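Quantitative HTS in agonist format: NTP ERR cell line, compounds transferred in DMSO after 6 h plating, 18 h incubation at 37 C, ONE-Glo luminescence endpoint.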

A short description of assay [12]: qHTS RealTime-Glo MT Cell Viability Assay in HepG2 cells - 24 hour (AID 1224867). Also: nearly all actives have a fitted effect of over 50% in size. Also: potency is read from the fitted curve at half-maximal effect. In a few lines: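 Cells + NanoLuc/prosubstrate dispensed (600 cells/well) → 5 h at 37 C/5% CO2 → compounds in DMSO transferred → 40 h incubation at 37 C, luminescence read at 0, 8, 16, 24, 32, 40 h.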
A short description of assay [13]: A CellTox Green Cytotoxicity Assay to monitor cytotoxicity in HEK293 cells - 0 hour (AID 1224869). Also: nearly all actives have a fitted effect of over 50% in size. In a few lines: (§1)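 Dead-cell fluorescence measured kinetically: asymmetric cyanine dye, HEK293, 600 cells/well, 5 h settle, 23 nL cpd/DMSO, 37 C, reads 0–40 h every 8 h.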
Assay [14] can be described thus: A CellTox Green Cytotoxicity Assay to monitor cytotoxicity in HEK293 cells - 40 hour (AID 1224871). Also: nearly all actives have a fitted effect of over 45% in size. Also: potency is read from the fitted curve at half-maximal effect. The method, boiled down:
as §1

Assay [15] can be described thus: qHTS assay to identify small molecule antagonists of the estrogen related receptor signaling pathway with the pleiotropic PPARgamma coactivator (PGC) from Tox21 10K library - cell viability counter screen (AID 1224840; active = well fitted cell-killing curve with a large enough effect in the repeat runs, not every such curve was filed as active; also: nearly all actives have a fitted effect of over 40% in size; also: potency is read from the fitted curve at half-maximal effect). The method, boiled down:
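Cell viability is measured by CellTiter-Fluor fluorescence in PGC/ERR cells that receive compounds after a 6-hour attachment period and are then incubated 17.5 hours at 37 C.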

Assay [16] addresses Thyrotropin receptor (Homo sapiens) (UniProt P16473). The assay can be described thus: qHTS assay to identify small molecule agonists of the thyroid stimulating hormone receptor (TSHR) signaling pathway (AID 1224843; calls by dose curve; also: nearly all actives have a fitted effect of over 45% in size). The method, boiled down:
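Agonist activity read as cAMP rise via d2/cryptate HTRF competition, 1 h room-temperature detection, in HEK293 cells expressing TSHR. Fifteen-point titrations, each run in triplicate, with a 30 min room-temperature incubation beforehand.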

Assay [17] can be described thus: qHTS assay to identify small molecule agonists of H2AX - cell viability counter screen (AID 1224847; calls by dose curve; also: nearly all actives have a fitted effect of over 30% in size; also: potency is read from the fitted curve at half-maximal effect). In a few lines:
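Viability of CHO-K1 (wild type) cells after 3 hr compound exposure was measured by CellTiter-Glo luminescence.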

Assay [18] can be described thus: qHTS assay to identify small molecule antagonists of the estrogen related receptor (ERR) signaling pathway from Tox21 library (AID 1224848). Also: nearly all actives have a fitted effect of over 50% in size. Also: potency is read from the fitted curve at half-maximal effect. In a few lines:
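Luciferase luminescence (ONE-Glo, 30 min room temperature) was the read-out. Cells of the NTP-supplied ERR line, 2,000 per well, were given 6 h at 37 C before compound addition in DMSO and 18 h exposure at 37 C.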

A short description of assay [19]: qHTS assay to identify small molecule agonists of H2AX (AID 1224845; active = well fitted activation curve with a large enough effect in the signal ratio in the repeat runs, not every such curve was filed as active; the % refers to the signal ratio). In a few lines: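 Phospho-H2AX Ser139 measured by HTRF (ex 320 nm; em 665 and 620 nm) after 24 hr antibody incubation. Compounds, 15 concentrations, 0.76% DMSO, were applied to CHO-K1 cells for 3hr at 37C before lysis.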
Assay [20] can be described thus: qHTS assay to identify small molecule agonists of the hypoxia (HIF-1) signaling pathway (AID 1224846; active = well fitted activation curve with a large enough effect in the signal ratio in the repeat runs, not every such curve was filed as active; the % refers to the signal ratio). The method, boiled down: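 Agonist mode reporter screen. ME-180 cells stably expressing bla under HRE control received test compounds in DMSO for 17 hrs (37C, 5% CO2), and beta-lactamase activity was then detected with the CCF4-AM FRET substrate.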

Molecules are shown by their SMILES. “And” between values parts separate entries of the source, which are not always exact repeats. Equal entries are not always repeated. Results filed as inconclusive are left out. Where a structure was tested more than once in an assay, its records may differ in their call. The source made the active and inactive calls. Unless noted, calls follow the shape of the dose curve; as a rule, active = well fitted curve in the direction sought with a large enough effect in the repeat runs; inconclusive = weak or mixed curves; inactive = no such curve, though single readings can be large; an effect the other way counts as inactive or inconclusive.
% is scaled to controls: 0 for no effect and ±100 for the full control effect.

Luciferin 4-monooxygenase (Photinus pyralis), sequence (P08659 whole entry, looked up): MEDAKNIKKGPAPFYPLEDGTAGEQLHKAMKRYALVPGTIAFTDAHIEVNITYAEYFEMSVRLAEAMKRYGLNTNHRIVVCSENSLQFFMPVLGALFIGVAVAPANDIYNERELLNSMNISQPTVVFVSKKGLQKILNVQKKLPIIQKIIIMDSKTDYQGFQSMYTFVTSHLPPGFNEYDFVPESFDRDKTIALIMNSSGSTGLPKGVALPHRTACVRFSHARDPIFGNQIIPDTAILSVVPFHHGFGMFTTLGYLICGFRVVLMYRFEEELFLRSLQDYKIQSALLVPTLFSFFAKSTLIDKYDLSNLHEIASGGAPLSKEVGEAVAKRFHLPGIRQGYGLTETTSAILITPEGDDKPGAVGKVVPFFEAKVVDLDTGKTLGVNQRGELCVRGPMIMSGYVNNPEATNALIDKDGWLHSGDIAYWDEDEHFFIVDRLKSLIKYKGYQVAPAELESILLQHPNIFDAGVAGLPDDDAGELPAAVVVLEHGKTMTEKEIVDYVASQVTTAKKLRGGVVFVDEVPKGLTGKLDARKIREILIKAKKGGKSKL
Thyrotropin receptor (Homo sapiens), sequence (P16473 whole entry, looked up): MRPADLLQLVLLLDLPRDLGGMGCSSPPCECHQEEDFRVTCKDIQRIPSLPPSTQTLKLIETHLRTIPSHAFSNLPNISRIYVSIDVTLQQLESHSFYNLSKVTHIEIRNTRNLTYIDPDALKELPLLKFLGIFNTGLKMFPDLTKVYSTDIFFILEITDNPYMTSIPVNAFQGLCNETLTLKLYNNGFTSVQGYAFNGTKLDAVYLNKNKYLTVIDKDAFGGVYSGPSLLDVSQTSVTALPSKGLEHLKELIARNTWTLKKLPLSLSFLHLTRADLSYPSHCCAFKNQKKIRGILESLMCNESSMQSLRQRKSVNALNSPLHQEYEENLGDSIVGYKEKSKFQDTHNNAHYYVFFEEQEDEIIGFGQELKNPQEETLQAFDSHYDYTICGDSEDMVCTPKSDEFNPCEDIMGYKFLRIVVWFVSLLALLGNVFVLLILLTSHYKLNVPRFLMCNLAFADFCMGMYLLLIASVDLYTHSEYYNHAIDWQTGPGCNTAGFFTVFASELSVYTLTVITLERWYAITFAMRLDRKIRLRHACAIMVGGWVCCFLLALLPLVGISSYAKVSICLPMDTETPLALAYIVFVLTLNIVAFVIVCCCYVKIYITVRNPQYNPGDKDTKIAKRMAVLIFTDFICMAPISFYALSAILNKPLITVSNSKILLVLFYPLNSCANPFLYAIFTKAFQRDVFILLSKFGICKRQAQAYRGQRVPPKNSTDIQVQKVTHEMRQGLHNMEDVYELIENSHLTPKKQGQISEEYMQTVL

For `Nc1ccc2cc3ccc(N)cc3nc2c1`, in assay [1], the Potency entry was “inactive”. For the same compound, the Potency was 24.5 µM (active) and inactive in [2]; 871 nM (active) and 2.13 µM (active) in assay [3]; 9.52 µM (active) in assay [4].

As to `CCCCCCCC/C=C\CCCCCCCC(=O)N(C)CC(=O)O`, the Potency entry in assay [5], in assay [6], in assay [7], in [8], in assay [9] and in [10] was “inactive” throughout. Besides, the Potency result in [12], in assay [13] and in assay [4] was “inactive” each time. Also, the Potency in assay [2] is 49 µM (active); in assay [14], 34.7 µM (active). Moreover, the activity change, positive = activation in assay [11] is -30% (inactive).

As to `CC(C)c1cccc(C(C)C)c1N1C(=O)c2ccc(O)cc2C1=O`, the Potency entry in [1], in assay [15], in assay [16], in [2] and in [13] was “inactive” throughout. The Potency in assay [17] is 80 µM (active); in assay [12], 49 µM (active).

In the case of `Nc1cc(Cl)c([N+](=O)[O-])cc1O`, the Potency result in assay [7], in assay [9], in assay [10], in assay [16], in assay [18] and in assay [12] was “inactive” throughout. In addition, the Potency entry in assay [13], in assay [4] and in assay [14] was “inactive” throughout. Further, the activity change, positive = activation in [11] is -13.4% (inactive).

Regarding `COC(=O)C1=C(C)NC(C)=C(C(=O)OCCCN2CCC(c3ccccc3)(c3ccccc3)CC2)C1c1cccc([N+](=O)[O-])c1` (centres undefined), the Potency in assay [6] is 23.7 µM (active); in [15], 26.6 µM (active); in [9], 10.6 µM (active); in assay [2], 21.3 µM (active); in assay [18], 10.6 µM (active); in assay [3], 10.7 µM (active). Further, the Potency entry in assay [19], in assay [13] and in assay [14] was “inactive” each time. Moreover, the activity change, positive = activation in [11] is -67.7% [at 42.5 µM] (inactive).

Take `O=C(NO)c1ccccc1`: the Potency entry in [5], in [6], in assay [15], in assay [10], in assay [12] and in assay [4] was “inactive” in each case. In addition, the values for the Potency in [9] and in assay [18] were 18.4 µM (active) and 23.2 µM (active), respectively. For the same compound, the activity change, positive = activation in assay [11] is -48.5% (inactive).

For the compound `NCCCC(O)(P(=O)(O)O)P(=O)(O)O`, the Potency entry in [5], in assay [6], in assay [7], in assay [8], in assay [15] and in assay [16] was “inactive” in each case. Also, the Potency result in [2], in assay [19], in assay [17], in assay [12], in assay [3] and in assay [13] was “inactive” each time. Further, the Potency entry in [4] and in assay [14] was “inactive” in each case. Further, in assay [20], the result was inactive.

As to `Cc1oc(-c2ccccc2)nc1CCOc1ccc(C[C@H](Nc2ccccc2C(=O)c2ccccc2)C(=O)O)cc1`, the Potency result in assay [16], in [18], in assay [12], in assay [3] and in assay [13] was “inactive” each time. The activity change, positive = activation in [11] is -13.2% (inactive).

`CN1[C@@H]2CC[C@H]1CC(OC(=O)C(CO)c1ccccc1)C2` (some centres undefined): the Potency result in [5], in assay [6], in [7], in [15], in [2] and in assay [19] was “inactive” in each case. Moreover, the Potency result in assay [17], in assay [12], in assay [3], in [13], in assay [4] and in [14] was “inactive” each time.

For the compound `CN(C)CCCN1c2ccccc2Sc2ccc(C(F)(F)F)cc21`, the Potency entry in assay [1], in assay [8], in assay [16], in assay [2] and in assay [17] was “inactive” each time. Besides, the compound was called inactive in assay [20]. Also, the results for the Potency in [3] and in assay [14] were 21.3 µM (active) and 26.8 µM (active), respectively.

Take `Cc1ccc(N)cc1O`: the Potency result in assay [5], in [6], in assay [7], in [15], in [2] and in [12] was “inactive” in each case. The Potency entry in assay [13] and in assay [14] was “inactive” throughout. Also, the values for the Potency in assay [8] and in [17] were 27.3 µM (active) and 101 µM (active), respectively. For the same compound, the result in [20] was inactive.
